Cycloheximide cs = Cycloheximide Counterscreen for Small Molecule Inhibitors of Shiga Toxin. max response, %. actives 12% (n = 300,000). cell reporter, cycloheximide protein synthesis inhibition counterscreen; in the data active = max response mostly above about 13%, no sharp cut-off; inactive = mostly below about 14%; note: read at 38.3 µM for the half of the compounds with a filed dose; 0% is about no effect
Shiga toxin inh = A qHTS for Small Molecule Inhibitors of Shiga Toxin | Vero cells, Shiga toxin protein synthesis inhibition reporter | inhibition, % at 38.7 µM | actives 9.2% (n = 290,000) | AID 2315, 2010; in the data active = inhibition mostly above about 28%, no sharp cut-off; inactive = mostly below about 43%; note: 0% is about no effect
AmpC inh no detg = qHTS Inhibitors of AmpC Beta-Lactamase (assay without detergent); P00811; AmpC nitrocefin hydrolysis, absorbance 480 nm, 0.0001% Triton; Potency, µM (highest dose often 57.1 µM), for inactives: at the highest dose activity change, negative = inhibition, most hits filed as inhibitors; actives 0.52% (n = 330,000);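 note: potency is the fitted concentration of half-maximal effect; plate controls were no compound for no effect and no enzyme for full effect; nearly all actives have a fitted effect of over 20% in size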
Target sequence (P00811 whole entry, looked up): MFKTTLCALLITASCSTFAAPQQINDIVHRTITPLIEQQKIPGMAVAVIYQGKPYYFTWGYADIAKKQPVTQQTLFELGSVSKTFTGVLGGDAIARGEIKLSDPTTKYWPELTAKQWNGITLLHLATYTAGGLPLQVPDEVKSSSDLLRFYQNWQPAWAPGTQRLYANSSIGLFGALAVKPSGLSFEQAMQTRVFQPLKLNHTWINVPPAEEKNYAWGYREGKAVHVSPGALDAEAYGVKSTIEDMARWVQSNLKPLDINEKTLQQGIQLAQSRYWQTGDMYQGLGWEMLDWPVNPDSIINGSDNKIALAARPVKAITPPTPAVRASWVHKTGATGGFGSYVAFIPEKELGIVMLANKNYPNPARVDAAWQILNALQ
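20 mM phosphate pH 7.0 + 0.01% (detergent screen) or 0.0001% Triton X-100; 5.3 nM AmpC reagent; cpd preinc 15 min RT; nitrocefin (800 uM stock) to start; A480 q20 s × 4 min; Activity was normalised to no-enzyme and no-compound control wells.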
AmpC detergent = qHTS Inhibitors of AmpC Beta-Lactamase (assay with detergent); Potency, µM (series often up to 114 µM), for the others: top-dose activity change, negative = inhibition, actives largely listed as inhibitors; actives 0.041% (n = 370,000); AmpC hydrolysis of nitrocefin, absorbance 480 nm, 0.01% Triton; AID 485294, 2010; P00811;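 note: potency is the fitted concentration of half-maximal effect; 0% = no-compound wells and -100% = no-enzyme wells; nearly all actives have a fitted effect of over 25% in size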
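AmpC (5.3 nM in the dispensed reagent) in 20 mM phosphate pH 7.0 with 0.01% (detergent screen) or 0.0001% Triton X-100 was preincubated with compounds for 15 min at room temperature. Nitrocefin was then added from an 800 uM solution, and hydrolysis was followed at 480 nm.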
NS1 inh = qHTS Assay for Inhibitors of Influenza NS1 Protein Function. actives 0.4% (n = 270,000). Potency, µM (highest dose often 46.1 µM), inactives show at the highest dose activity, positive = more growth. AID 2326, 2010; calls by dose curve; note: potency is the fitted concentration of half-maximal effect; actives are rising curves; nearly all actives have a fitted effect of over 50% in size
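OD600 was taken as the measure of yeast growth restored by compound in an NS1-expressing S. cerevisiae strain. Cells had been washed out of glucose medium and diluted 1:100 into galactose -URA medium, pH 6.0.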
Starred values were filed as active, the others as inactive; i = inactive; ? = inconclusive; · = no result shown. This excerpt belongs to a sample that is enriched for hits. Unless noted, calls come from the whole dose curve; as a rule, active = well fitted curve in the direction sought with a large enough effect; inconclusive = small, poorly fitted or top-dose-only effect, or another doubt; inactive = no such curve, though single readings can be large; an effect the other way counts as inactive or inconclusive.

SMILES	Cycloheximide cs	Shiga toxin inh	AmpC inh no detg	AmpC detergent	NS1 inh
O=S(=O)(Nc1ccc(-c2nc3cccnc3s2)cc1)c1ccc(Cl)s1	33*	16*	-38%	-13%	9%
Cc1cccc2c3nc4ccccc4nc3n(C)c12	18	23	-16%	?	-6%
COc1ccc(Cl)cc1-c1ccc(C(=O)O)s1	24	i	·	·	·
COc1ccc(/C=N/n2cc(-c3ccc(OC)cc3)nc2N)cc1	10	11	69%	-4%	2%
O=C(c1ccco1)N1CCN(Cc2ccc(F)cc2Cl)CC1	50*	·	5%	-1%	-12%
O=C(NCc1ccc2c(c1)OCO2)c1cc(Cl)ccc1Cl	13*	·	-22%	1%	-13%
CCC(C)[C@H](NC(=O)[C@@H]1Cc2ccccc2CN1)C(=O)NCc1ccc(OC)cc1 (stereo partly specified)	0	-5	-8%	-15%	-9%
Cn1c2ccccc2c(=O)c2ccc(C#CC3(O)CCCCC3)cc21	35*	41*	46%	-9%	-30%
COc1ccc(S(=O)(=O)N2CCOCC2)cc1NC(=O)c1cc2c(s1)CCCC2	7	14	-8%	-11%	21%
Cc1ccc(C(=O)N2CC(C)OC(C)C2)cc1[N+](=O)[O-] (stereo unspecified)	6	1	-12%	0%	-2%
Cc1ccc2nc(NC(=O)CSc3nnc(C)c(=O)n3N)sc2c1	5	16	-15%	-2%	2%
Cc1ccc(C(=O)c2coc3ccc(O)c(CN4CCN(C)CC4)c23)cc1	15*	73*	23%	?	-2%
Cc1ccn2c(c1)nc(=S)n2C(=O)c1ccccc1	114*	121*	-9%	?	-15%
CCOc1ccc(Cc2nc(N)nc(N)n2)cc1	-1	20	-12%	-6%	0%
Cc1ccc(C)c(OCc2ccc(C(=O)NN)o2)c1	11	10	-19%	-8%	7%
CC(=O)Nc1sc(NC(=O)c2ccco2)nc1-c1cccs1	-2	-5	-6%	5%	-2%
O=C(CCS(=O)(=O)c1ccccc1)Nc1ccc(-c2nc3ccccc3s2)c(O)c1	44*	48*	-14%	-3%	3%
COc1ccc(Nc2nc3ccc(OC)cc3s2)cc1	44*	82*	-33%	-3%	·
CCC(Sc1nncn1C)C(=O)Nc1nnc(-c2ccccc2Cl)s1 (stereo unspecified)	17*	27	-2%	?	-10%
Cc1ccc(-c2nnc(Nc3ccc(C(=O)N(C)C)cc3)c3ccccc23)cc1S(=O)(=O)N(C)C	·	·	·	11%	·
O=C(Nc1ccc(F)cc1)Nc1nnc(-c2ccco2)s1	53*	112*	-26%	?	·
O=C(c1cccs1)c1coc2ccc(O)c(CN3CCOCC3)c12	11	-4	-11%	-10%	-9%
COc1ccccc1N1CCN(/N=C/C(Cl)=C/c2ccccc2)CC1	33*	81*	16%	-5%	0%
CN=Cc1cc(-c2ccccc2)sc1O	40*	40*	-9%	4%	-1%
Cc1ccc(CNC(=O)C2(S(=O)(=O)c3ccccc3)CC=CC2)cc1	41*	44*	-22%	-11%	-10%
SMILES	Cycloheximide cs	Shiga toxin inh	AmpC inh no detg	AmpC detergent	NS1 inh
N=c1c2c3c(sc2ncn1N)CCC3	-1	6	-18%	-4%	3%
O=C(CSc1ncnc2c1oc1ccccc12)Nc1ccccc1F	-1	-14	-11%	?	0%
O=c1c2ccccc2cnn1-c1ccc(Cl)nn1	18*	42*	-3%	-12%	6%
Cc1ccc(NC(=O)c2ccc3nsnc3c2)c(C)c1	30*	35*	-13%	-1%	0%
O=C(Nc1ccc(C(=O)N2CCN(c3ccccc3F)CC2)cc1)C1=CSCCO1	26*	31*	57%	0%	-17%
Cc1ccc(C2=NNC(C(O)C(O)C(O)C(O)CO)S2)cc1 (stereo unspecified)	25*	56*	-2%	-8%	-8%
Cc1ccc(NC(=O)c2cc(-c3cc(C)c(C)cc3O)n[nH]2)cc1C	15*	9	-21%	3%	-2%
O=C(NCc1cccs1)C1CCN(c2ccc(S(=O)(=O)N3CCOCC3)cc2Cl)CC1	-1	-10	44%	-8%	-6%
Cc1cc2occ(CC(=O)NC3=NCCS3)c2cc1C(C)C	-10	-4	-14%	?	-10%
O=C(CCNS(=O)(=O)c1cccs1)N1CCc2ccccc2C1	29*	86*	-33%	-2%	-2%
CSCC[C@@H](C(=O)O)N(C)C	·	·	·	·	5%
COc1ccc(C(C(=O)NC2CCCC2)N(Cc2cccnc2)C(=O)Cc2cccs2)c(OC)c1 (stereo unspecified)	-5	-6	4%	10%	-10%
O=C(OCc1nnc(-c2ccccc2)o1)c1cc(Cl)ccc1[N+](=O)[O-]	31*	57	-29%	8%	-3%
COc1cccc(CNC(=O)c2ccc3c(c2)nc2n3CCC(C)C2)c1 (stereo unspecified)	·	·	·	12%	·
OCCN1CCN(Cc2cc(Cl)c3cccnc3c2O)CC1	-3	-12	-3%	-11%	-50%
O=C(/C=C\Nc1ccccc1Br)c1ccc2c(c1)OCO2	-3	-6	-23%	5%	·
O=C(Nc1ccc(NC(=S)NC(=O)c2cccs2)cc1)c1ccccc1	11	-2	-36%	-5%	17%
O=C(OCc1cc([N+](=O)[O-])cc2c1OCOC2)c1ccccn1	33*	35	-11%	3%	-1%
CCOC(=O)C(C(=O)Nc1ccc(C)cc1)C1CCCCC1 (stereo unspecified)	-3	-12	-1%	1%	-2%
COc1ccc(CNCC(O)COc2ccc(C)cc2[N+](=O)[O-])cc1 (stereo unspecified)	35*	69*	2%	6%	-6%
Cc1ccc2c(CC(=O)Nc3nc(C)cs3)coc2c1	20*	47	-31%	?	-12%
COc1ccc(C(=O)c2c(C)c3cc(C)ccc3n2CC(O)CN2CCOCC2)cc1 (stereo unspecified)	-3	-11	355%	2%	-42%
Cc1c(N)cccc1-c1nc2ccccc2[nH]1	52*	39*	-24%	-4%	11%
O=C(Nc1nc(-c2ccccc2)cs1)c1ccc(N2CCOCC2)c([N+](=O)[O-])c1	-4	-8	-5%	-4%	15%
Cc1ccc(-c2nc(C#N)c(NCc3cccc4c3OCO4)o2)cc1	26*	59*	0.32µM*	8%	-34%
Cc1ccc(SCc2cc(=O)[nH]c(/N=C(\N)Nc3ccccc3Sc3ccccc3)n2)cc1	-1	2	-22%	?	7%
COc1cccc(C2=Nc3cccc4cccc(c34)N2)c1	14*	16	-41%	3%	-4%
CCc1ccc(NC(=O)CSc2nc(N)c(NC(=O)c3ccc(F)c(F)c3)c(=O)[nH]2)cc1	17*	25*	-16%	3%	4%
CCOc1cc(-c2ccc(OC(=O)c3ccccc3)c(OC)c2)cc(=O)c2c(C)oc(C)c12	·	·	·	20%	·

Assay outcomes deposited in PubChem BioAssay by National Center for Advancing Translational Sciences (NCATS).
